Assay outcomes: PubChem BioAssay, several laboratories
EWS-Fli inh = EWS/Fli transcriptional activity inhibition | A673 NR0B1-luciferase reporter, viability-normalised | inhibition, % at 12.6 µM | hit rate 0.67% among 350,000;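 active means mean inhibition of at least 50% after viability correction, with every replicate also passing that limit; inconclusive means mean reaches 50% but only one of two replicates passes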;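 further: firefly luciferase signal divided by Alamar Blue viability fluorescence both relative to DMSO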
TROY signal inh = inhibitors of TROY-dependent NF-kB signaling; inhibition, % at 10 µM; Q293 LMP1-TROYcd NF-kB luciferase reporter, 4 h; hit rate 0.98% among 360,000;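 active means compounds whose plate-normalised and pattern-corrected inhibition of the luciferase reporter signal at the single screening dose is 50% or more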
EBV LMP1 NFkB = reduces LMP1-driven NF-kappaB luciferase signal | hit rate 0.69% among 350,000 | inhibition, % at 12.5 µM | LMP1-induced NF-kappaB luciferase reporter cells, luminescence; in the data active means inhibition above about 41%; inconclusive means no clear call, values can overlap the other calls;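 further: 0% = neutral control wells and 100% = reference inhibitor control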
PAX8 inh HTS = lowers PAX8-driven luciferase in RMG-I cells. hit rate 1.2% among 360,000. RMG-I TPO-luciferase reporter, SteadyGlo, 24 h. inhibition, % at 12.6 µM;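 active means mean replicate inhibition at least 60% with every replicate also reaching 60%; inconclusive means only one of the two criteria is met; inactive means mean below 60% and not all replicates reaching 60%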;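 further: luciferase light reporting Pax8 driven TPO promoter activity; plate controls were median of neutral control wells for no effect and mitoxantrone controls for full effect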
LGR2 antag = Drosophila LGR2 receptor signaling inhibition; HEK293 LGR2, CRE-luciferase, bursicon-stimulated, 4 h; inhibition, % at 9.99 µM; hit rate 0.35% among 380,000;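 active means drop in luminescence signal, shown as inhibition above about 50% in the replicate tests, limit read from the data, passing the limit was not always enough; inconclusive means probably only some replicates passing the limit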;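 further: agonist challenge used bursicon conditioned medium at about half maximal strength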
TWEAK-Fn14 inh = inhibitors of TWEAK-Fn14 interaction signaling | AID 1159606 | hit rate 2% among 360,000 | inhibition, % at 10 µM | TWEAK-stimulated Fn14 reporter cells, luciferase luminescence, 8 h; in the data active means inhibition above about 50%
* hit, by the source's call; ? = inconclusive; / = not tested or not shown. The list is not random: actives were taken first. Their share in the collection is about 3.2%.

SMILES | EWS-Fli inh | TROY signal inh | EBV LMP1 NFkB | PAX8 inh HTS | LGR2 antag | TWEAK-Fn14 inh
Cc1cc(NC(=O)CSc2nc(-c3cccs3)nc3ccccc23)no1 | 57.6* | 20.4 | 22.0 | 26.7 | -17.3 | -30.6
COCCn1c(C)cc(C2=NNC(=Nc3ccccc3)SC2)c1C | / | 82.0* | 3.2 | / | / | 76.4*
C=CCC[C@H](Cc1ccc(F)cc1)C(=O)OC[C@H](Cc1c[nH]c2ccccc12)NC(=O)[C@@H](CC=C)CC(=O)N(CCO)Cc1ccccc1 | 5.0 | 45.0 | -2.0 | 28.6 | 45.5 | 60.0*
O=C(NC1CCCCC1)c1sc(=S)n2c1[nH]c(=O)c1ccccc12 | / | 60.1* | -12.9 | -15.8 | / | -12.1
CC(C)(C)c1cc(NC(=O)C2CCCO2)no1 (stereo not given) | -53.2 | 60.7* | -12.2 | / | -23.5 | 64.7*
C=CCC[C@@H](Cc1ccc(F)cc1)C(=O)OC[C@@H](Cc1c[nH]c2ccccc12)NC(=O)[C@@H](CC=C)CC(=O)NCCO | 11.2 | 13.9 | -2.8 | -1.9 | 43.7 | 29.4
COc1ccccc1CNC(=O)C[C@@H]1CC[C@H]2[C@@H](COC[C@@H](O)CN2C(=O)Nc2ccc(Cl)cc2)O1 | -41.6 | / | / | -50.7 | -3.6 | /
COc1ccc2nc(NC(=O)Nc3ccccc3)sc2c1 | -8.1 | -12.0 | -9.2 | -128.6 | -9.6 | 37.2
CCC(=O)N1CC2(C1)[C@@H](c1ccccc1)[C@@H](CO)N2C(=O)c1ccccc1 | 5.7 | / | / | 4.5 | 0.8 | /
Oc1ccc(-c2csc(-c3cccnc3)n2)c(O)c1 | -40.5 | -29.6 | 2.1 | -182.6 | ? | 53.8*
CCOC(=O)N1CCN(C(=O)CN2C(=O)c3ccccc3S2(=O)=O)CC1 | -9.8 | -51.3 | 2.6 | -5.6 | -24.3 | -15.0
COc1cc2c(c(OC)c1OC)C(c1ccc3c(c1)OCO3)CC(=O)O2 (stereo not given) | 6.5 | -3.9 | -3.1 | -10.2 | -0.5 | -12.5
CO[C@H]1CN(C)C(=O)c2cc(NS(C)(=O)=O)ccc2OC[C@H](C)N(S(C)(=O)=O)C[C@H]1C | -7.4 | / | / | / | -9.3 | /
COCc1cc(S(=O)c2ccc(Cl)cc2)nc(C)n1 (stereo not given) | -2.1 | -2.2 | 5.5 | 10.9 | 19.5 | 63.8*
CNC[C@@H]1OCCCC[C@H](C)Oc2ccc(NC(=O)Nc3ccc(OC)cc3)cc2C(=O)N([C@@H](C)CO)C[C@@H]1C | -0.7 | / | / | -11.7 | -21.9 | /
COc1ccc(S(=O)(=O)/N=C2\C=C(Nc3ccc(O)cc3)C(=O)c3ccccc32)cc1 | 52.4* | 35.3 | 74.0* | 107.7* | 100.7* | 101.5*
CC(=O)N1CCc2cc(S(=O)(=O)NC(CC(C)C)C(=O)Nc3ccc4c(c3)OCCO4)ccc21 (stereo not given) | / | 7.7 | -41.3 | / | / | 56.9*
CCN(CC)S(=O)(=O)c1ccccc1/C=N\O | / | 32.1 | -3.2 | / | -8.8 | 62.3*
CCOC(=O)c1c(C)oc2c1c(C=NCC1CCCO1)c(O)c1ccccc12 (stereo not given) | / | 68.9* | -0.8 | / | / | 29.1
Cc1ccc2nc(NC(=O)C3CCCN(S(=O)(=O)c4cccc5nsnc45)C3)sc2c1 (stereo not given) | / | -6.8 | 3.4 | / | / | 29.7
COc1cc2cc(C(=O)N3CCN(c4ccccc4OC)CC3)[nH]c2cc1OC | 7.8 | 11.5 | 53.0* | 7.6 | 24.6 | 2.1
Cc1ccc2cc(/C=N/NC(=O)c3ccccc3O)c(Cl)nc2c1 | / | 64.9* | 3.6 | 6.3 | -12.4 | 2.7
CCNC(=O)C1(C)CCN(C(=O)c2ccc(F)cc2Cl)C1 (stereo not given) | -8.7 | 2.2 | / | -34.9 | 2.3 | 89.0*
O=C(Oc1c(CN2CCOCC2)cc(Cl)c2cccnc12)c1ccccc1Cl | 21.2 | 7.5 | 71.1* | 45.9 | 10.8 | 7.4
C[C@@H]1CN([C@H](C)CO)C(=O)c2cc(NC(=O)Nc3cccc4ccccc34)ccc2O[C@H]1CN(C)Cc1ccc(C(=O)O)cc1 | 5.5 | / | / | 5.7 | -3.9 | /
SMILES | EWS-Fli inh | TROY signal inh | EBV LMP1 NFkB | PAX8 inh HTS | LGR2 antag | TWEAK-Fn14 inh
CNC[C@@H]1Oc2ccc(NS(=O)(=O)c3c(C)noc3C)cc2C(=O)N([C@@H](C)CO)C[C@H]1C | -9.1 | / | / | -30.5 | -1.5 | /
Cc1ccc([N+](=O)[O-])cc1Nc1nc(N2CCCC2)nc(N2CCCC2)n1 | 9.3 | -5.5 | -4.3 | 0.7 | 7.3 | 51.9*
COc1ccc(S(=O)(=O)N(C)C[C@H]2Oc3c(NS(=O)(=O)c4c(C)noc4C)cccc3C(=O)N([C@@H](C)CO)C[C@H]2C)cc1 | 1.9 | / | / | -15.1 | 27.6 | /
O=C(Nc1ccc(NC(=O)C2CC2)nc1)c1ccccn1 | / | 13.5 | 5.1 | -33.6 | / | 61.5*
C[C@H]1CN([C@@H](C)CO)C(=O)Cc2cc(NC(=O)Cn3cnnn3)ccc2O[C@H]1CN(C)C(=O)Nc1cccc2ccccc12 | 4.1 | / | / | 23.9 | 9.0 | /
CC[C@@]1(C(=O)OC)N[C@H](CN(C)S(=O)(=O)c2ccc(C(F)(F)F)cc2)[C@@H]2C(=O)N(C)C(=O)[C@@H]21 | -1.1 | 17.5 | -2.7 | -7.2 | -6.3 | 82.9*
CO[C@@H]1CN(C)C(=O)c2ccc(NC(C)=O)cc2OC[C@@H](C)N(C(=O)c2ccncc2)C[C@@H]1C | -7.7 | / | / | / | 10.6 | /
CNS(=O)(=O)c1cccc(C(=O)OCC(=O)N2CCN(C(=O)c3ccco3)CC2)c1 | -0.2 | 16.8 | -1.8 | 35.1 | -5.7 | -5.9
CCN(CC)c1ccc2cc(-c3nnc(-c4ccccc4)o3)c(=O)oc2c1 | / | 44.0 | 17.2 | / | -15.9 | 67.1*
Cc1cc(O)c(C(=O)/C=C/c2ccc(Cl)cc2)c(=O)o1 | -29.3 | -37.0 | -15.8 | -73.6 | -35.6 | 14.0
COc1cccc(Cn2c(NCc3ccco3)nc3c2c(=O)n(C)c(=O)n3C)c1 | / | / | / | 18.8 | / | /
CCCCCc1ccc(OCCCC[n+]2cccc(C)c2)c(CCCCC)c1 | 33.4 | 58.6* | 16.3 | 93.7* | ? | 70.0*
CN(C)c1ccc(C=c2c3cc(O)ccc3n3c2cc(-c2ccccc2)[n+]3C)cc1 | -1.9 | 26.9 | 11.8 | 72.5* | -1.8 | 39.9
CSc1cccc(NC(=O)c2cnn3ccccc23)c1 | -47.8 | -59.1 | -18.1 | -84.3 | -71.5 | 1.8
Cn1cnc(S(=O)(=O)N[C@@H]2CC[C@H](CC(=O)NCC3CCCCC3)O[C@H]2CO)c1 | / | / | / | / | 2.3 | /
Cc1cc(COc2ccccc2O)on1 | / | / | 0.0 | / | 21.3 | 85.6*
COCC#Cc1ccc2c(c1)O[C@H](CN(C)C(=O)NC(C)C)[C@@H](C)CN([C@H](C)CO)S2(=O)=O | -5.8 | / | / | / | 9.0 | /
COc1ccc(OC)c2c1sc(=NC(=O)C1CCCCC1)n2C | -4.8 | -8.9 | 5.2 | -19.5 | -14.5 | -7.3
COc1ccc(NC(=O)c2ccc(-c3ccccc3)cc2)cc1NS(=O)(=O)c1ccc(F)cc1 | / | 31.4 | 27.0 | 23.1 | -6.6 | 61.5*
COC(=O)C[C@@H]1CC[C@H]2[C@@H](COc3ccc(NC(=O)c4cccc(Cl)c4)cc3C(=O)N2C)O1 | -4.7 | / | / | 12.1 | -6.4 | /
COc1ccc(C(=O)N/N=C/C(=O)c2ccccc2)cc1 | / | -8.7 | -5.9 | -267.0 | -45.5 | 18.7
COc1ccc(Cl)c(-c2cc(C(=O)Nc3ccc(C)c(NS(C)(=O)=O)c3)[nH]n2)c1 | -3.4 | 33.0 | / | -0.1 | 0.6 | 17.6
O=C1CN(S(=O)(=O)Cc2ccccc2)C[C@H]2[C@H](c3ccc(C#Cc4ccc(F)cc4)cc3)[C@H](CO)N12 | 0.7 | / | / | 98.6* | / | /
Cc1cc(N2CCOCC2)nc2ccc(NC(=S)N3CCN(c4ccccc4)CC3)cc12 | 26.7 | 2.6 | -0.5 | -6.7 | 11.0 | 4.6
